Test results published in PubChem BioAssay AID1835 (Johns Hopkins Ion Channel Center, 2009).
Among all 2,400 compounds or so, about 750 (31%) were called active. This is one part of the list. Unmarked numbers belong to inactive results.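 The calls were made as follows: active = median signal gain over dofetilide-blocked control wells reaching their mean plus 3 SD, so readout 1 at least 0; inactive = the rest.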

These compounds were tested against Voltage-gated inwardly rectifying potassium channel KCNH2 (Homo sapiens) (UniProt Q12809) (assay: hERG protection against dofetilide inhibition, confirmation, cell-based, thallium flux, duplicate retest, dofetilide IC70 (AID 1835)). Conditions: hERG cell line, FluxOR thallium flux, dofetilide-blocked; at 10 µM; stronger effect = higher value.
Chain of Voltage-gated inwardly rectifying potassium channel KCNH2 (Homo sapiens) (Q12809 whole entry, looked up): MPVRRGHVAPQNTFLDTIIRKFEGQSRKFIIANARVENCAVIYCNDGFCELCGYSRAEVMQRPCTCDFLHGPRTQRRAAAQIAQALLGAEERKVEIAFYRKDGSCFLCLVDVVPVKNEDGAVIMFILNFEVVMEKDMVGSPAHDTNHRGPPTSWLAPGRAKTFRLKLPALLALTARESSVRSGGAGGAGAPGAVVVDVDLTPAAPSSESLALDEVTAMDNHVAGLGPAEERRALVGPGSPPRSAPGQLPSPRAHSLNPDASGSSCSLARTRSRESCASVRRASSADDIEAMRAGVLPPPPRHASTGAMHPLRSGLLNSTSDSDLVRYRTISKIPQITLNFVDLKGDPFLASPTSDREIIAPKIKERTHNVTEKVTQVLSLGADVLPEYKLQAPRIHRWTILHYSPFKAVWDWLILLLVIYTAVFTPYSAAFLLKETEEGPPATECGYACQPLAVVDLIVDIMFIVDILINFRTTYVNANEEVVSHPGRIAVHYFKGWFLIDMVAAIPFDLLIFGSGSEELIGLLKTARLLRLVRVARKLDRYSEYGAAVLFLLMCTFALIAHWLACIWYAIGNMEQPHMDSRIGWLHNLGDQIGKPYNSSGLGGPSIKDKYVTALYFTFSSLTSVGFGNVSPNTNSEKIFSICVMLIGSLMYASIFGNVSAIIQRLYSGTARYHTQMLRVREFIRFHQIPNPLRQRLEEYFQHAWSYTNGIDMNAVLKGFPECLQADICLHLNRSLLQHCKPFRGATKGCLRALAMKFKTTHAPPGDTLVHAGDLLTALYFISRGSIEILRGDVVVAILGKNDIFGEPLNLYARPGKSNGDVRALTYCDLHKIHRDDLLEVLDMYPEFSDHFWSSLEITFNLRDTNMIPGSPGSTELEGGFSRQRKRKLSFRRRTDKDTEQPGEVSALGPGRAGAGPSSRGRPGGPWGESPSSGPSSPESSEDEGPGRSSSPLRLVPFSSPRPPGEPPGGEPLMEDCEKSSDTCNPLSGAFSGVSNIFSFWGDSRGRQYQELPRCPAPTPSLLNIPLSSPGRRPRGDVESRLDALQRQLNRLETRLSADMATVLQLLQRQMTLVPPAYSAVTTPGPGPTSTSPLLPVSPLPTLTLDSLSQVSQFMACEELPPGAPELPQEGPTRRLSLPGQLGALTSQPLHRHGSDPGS

| Structure (SMILES) | activity increase over dofetilide control, less the hit threshold |
| --- | --- |
| Cc1ccc(C(C#N)c2ccc3c(C(F)(F)F)cc(C(F)(F)F)nc3n2)cc1 (centres undefined) | 8% (active) |
| COc1ccc(OC)c(NC(=O)COC(=O)c2ccc(-n3cnnn3)cc2)c1 | -10% |
| CCOc1cc(/C=C2/C(=O)ON=C2C)ccc1O | -22% |
| O=C1CCCN1C(=O)COc1ccccc1[N+](=O)[O-] | -13% |
| O=C(NCC1CCCCC1)c1cccnc1Cl | -14% |
| O=C1C2CC=CCC2C(=O)N1c1ccc(Cc2ccncc2)cc1 (centres undefined) | 3% (active) |
| O=C(CN1C(=O)S/C(=C\c2cccs2)C1=O)Nc1ccc(C(=O)O)c(O)c1 | 12% (active) |
| COc1ccc(-c2cc(C(F)(F)F)nc(N3CCCCC3)n2)cc1OC | -19% |
| O=S(=O)(c1ccc(F)c(F)c1)N1CCN(c2ncccn2)CC1 | -9% |
| Cc1ccc(C(=O)CC(=O)c2ccc(C)cc2O)cc1 | -1% |
| O=C(Cn1cncn1)c1ccccc1Br | -24% |
| COc1ccccc1C1C(C(=O)c2ccc(C)o2)=C(O)C(=O)N1c1cc(C)on1 (centres undefined) | -1% |
| Cc1ccc(-c2nc3ccc(Cl)cc3c(=O)n2O)cc1 | 78% (active) |
| CC(=O)Nc1ccccc1C(=O)C(=O)Nc1ccc(Cl)cc1 | -3% |
| CCCCCn1c(=S)[nH]c2ncccc2c1=O | 40% (active) |
| COc1cc(C(=O)NCc2ccc(-c3nc4ccccc4o3)cc2)cc(OC)c1OC | -12% |
| Oc1c(N=NC(=S)Nc2ccccc2F)c2ccccc2n1Cc1ccc(Cl)cc1 | -2% |
| C/C(=N\NC(=O)c1cc2ccccc2cc1O)c1cc2ccccc2o1 | 95% (active) |
| Cc1ccc(-c2csc3nc[nH]c(=S)c23)cc1 | 45% (active) |
| Cc1ccc(OCCC(=O)OC(C)C(=O)Nc2ccc(Cl)cn2)cc1 (centres undefined) | -11% |
| COc1cc(/C=C/C(=O)N[C@@H](Cc2c[nH]c3ccccc23)C(=O)O)ccc1O | -8% |
| COc1ccc(Br)cc1CNc1ccccc1 | -21% |
| CC1(OC(=O)C2CCCC2)C(=O)C=C2C=C(c3ccc(C#N)cc3)OC=C2C1=O (centres undefined) | -18% |
| COc1ccc(CN(C)C(=O)c2cccc(NS(=O)(=O)c3ccccc3)c2)cc1F | -26% |
| CCCCCOc1ccc(C2C(C(C)=O)=C(C)Nc3ncnn32)cc1OC (centres undefined) | -11% |
| C=CCn1c(-c2cc(-c3ccc(C)cc3)nc3ccccc23)n[nH]c1=S | -16% |
| CCCOc1ccc(C(=O)NNC(=S)NC(=O)c2cccs2)cc1 | -44% |
| CCCOc1ccc(-c2c(=O)n(O)c3ccccc3[n+]2[O-])cc1 | 51% (active) |
| COc1cccc(OC)c1C(=O)NC(=S)N1CCN(c2ccc(C(F)(F)F)cc2[N+](=O)[O-])CC1 | 6% (active) |
